# Assay outcomes: PubChem BioAssay, National Center for Advancing Translational Sciences (NCATS)
# TRHR agonist-1: agonists of human TRH receptor. P34981. TRHR cells, calcium flux fluo-8, FDSS agonist mode. activation, % at 2 µM. 360,000 tested, 0.18% active. AID 493084; in the data active = activation above about 30%; note: 0% is about no effect
#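 Steps: seed TRHR cells overnight; add fluo-8 no-wash Ca dye, RT 30 min–1.5 h; record 10 s baseline; pin-transfer compounds; monitor fluorescence 1 cycle/s for the agonist window. Calcium increases flag candidate agonists.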
# TRHR enhancer-1: allosteric enhancers of human TRH receptor; P34981; TRHR cells, fluo-8 calcium fluorescence, EC20 TRH enhancement; enhancement, % at 2 µM; 360,000 tested, 0.66% active; AID 493056; in the data active = enhancement above about 30%; note: 0% is about no effect
#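 TRHR-expressing cells loaded with fluo-8 calcium dye were read kinetically (ex 480/em 530) during compound addition, then stimulated with an EC20 of TRH (10 nM final). Enhancement of the Gq-mediated intracellular calcium response was scored.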
# PTHR1 agonist: agonists of human PTHR1 parathyroid hormone receptor | HEK293 GP2 PTHR1 cells, GloSensor cAMP luminescence, 1 h | Q03431 | Potency, µM (highest dose often 115 µM), inactives show at the top dose activation, usual class: activators | AID 743266 | 410,000 tested, 0.075% active; note: potency is the fitted concentration of half-maximal effect; nearly all actives have a fitted effect of over 55% in size
#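 HEK-293-derived GP2 cells expressing PTHR1 and a GloSensor cAMP reporter, 3,000/well, plated overnight, given luciferin plus IBMX (each 0.5 mM as added) for 1 h at 37 °C, then compound for 1 h at 37 °C. Luminescence was read after 15 min at room temperature.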
# TRPML1 blocker: blocks the human TRPML1 channel. activity change, negative = inhibition, % (concentration not given with the values). AID 624415. 390,000 tested, 0.02% active. TRPML1-inducible cells, Ca2+ dye fluorescence, FDSS; hits give low values; inhibition of EC80 agonist-evoked calcium signal; in the data active = activity change below about -50%; inconclusive = between about -30% and that limit;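 note: stimulus is agonist 54-4 at its EC80 concentration; % is set by controls: 0 for no effect and ±100 for the full control effect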
#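 Tet-induced TRPML1-DL cells loaded with Ca8 no-wash calcium dye were read kinetically on FDSS. Compound addition was followed by EC80 agonist 54-4 (4 uM final); inhibition was read over 110 s.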
# GLP1R cytotox: cytotoxic in the GLP-1 receptor inverse agonist counter-screen. 410,000 tested, 0.13% active. Potency, µM (doses to about 38.3 µM), for the others: at the highest dose activity change, negative = inhibition, hits mostly inhibitors. HEK293 cAMP-luciferase reporter cells, luminescence, 24 h;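 note: loss of luciferase light is scored as toxicity; potency is the fitted concentration of half-maximal effect; % is set by controls: 0 for no effect and ±100 for the full control effect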
#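 Compound-treated cells are incubated 24 hr at 37 deg C under 5% CO2 after a 12 hour attachment period, then luciferase detection reagent is added and luminescence is measured following 12 min at room temperature; lowered signal indicates toxicity.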
# TRPML1 agonist: agonists of human TRPML1 channel; Q9GZU1; TRPML1-expressing cells, Ca2+ dye fluorescence, FDSS; activation, % (no concentration beside the values); 410,000 tested, 0.12% active; in the data active = activation above about 50%; inconclusive = mostly about 30% to 49%; note: 0% is about no effect
#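 Kinetic FDSS Ca2+ read in Tet-induced TRPML1-DL cells (ABD Ca8 dye plus quencher, 45-90 min RT loading): baseline, then compound, then 110 s agonist window; EC80 agonist 54-4 at 4uM final added afterwards for a 110 s antagonist window.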
# TRHR enhancer-2: confirmation of human TRH receptor allosteric enhancers; shares compounds with TRHR enhancer-1; AID 493076; activity change, negative = inhibition, % at 46.1 µM; TRH receptor cell assay, enhancer confirmation qHTS; 970 tested, under 10 active;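 note: compound effect scored on response to added TRH at EC20 of 10 nM; 0% is about no effect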
# TRHR agonist-2: human TRH receptor agonism confirmation; shares compounds with TRHR enhancer-1; TRHR-expressing cells, agonist activation read-out; Potency, µM (titrated, usually from 46.1 µM), inactives show top-dose activation, hits mostly activators; 970 tested, 8% active; AID 493078; note: potency is the fitted concentration of half-maximal effect; 0% is about no effect; nearly all actives have a fitted effect of over 75% in size
# * = called active by the depositor; i = inactive; u = inconclusive; x = not tested or not shown; [ ] = dose if it differs, or a comment. A selection: hits, their analogues and other compounds. The true share with any hit is near 0.93%. Unless noted, calls come from the whole dose curve; as a rule, active = well fitted curve in the direction sought with a large enough effect; inconclusive = small, poorly fitted or top-dose-only effect, or another doubt; inactive = no such curve, though single readings can be large; an effect the other way counts as inactive or inconclusive.
SMILES,TRHR agonist-1,TRHR enhancer-1,PTHR1 agonist,TRPML1 blocker,GLP1R cytotox,TRPML1 agonist,TRHR enhancer-2,TRHR agonist-2
CC(C)(C)OC(=O)NCC(=O)NNC(=O)c1nc2ccccc2[nH]1,1,2,x,x,x,x,x,x
CC(=O)Nc1ccc(S(=O)(=O)NCCC(=O)OCC(=O)N2CCN(C(=O)c3ccco3)CC2)cc1,1,46*,i,-11,-8%,0,-7,-1%
CC1C(=O)CC(c2ccccc2)NC1c1ccccc1 (centres undefined),0,45*,i,-1,7%,1,-4,2%
COc1cc2c(NC3CCN(C)CC3)nc(N3CCCCC3)nc2cc1OCCOCCN(C)C,x,x,x,x,x,0,x,x
CCCn1c(-c2cccc(F)c2)nc2c1c(=O)[nH]c(=O)n2Cc1ccccc1,0,-4,i,-13,2%,1,x,x
O=C(NC(=S)Nc1cccc2c(O)cccc12)c1ccccc1[N+](=O)[O-],0,50*,-14%,-18,-20%,0,-2,0%
COc1cccc(-c2nc(CS(=O)(=O)CC(=O)NCc3ccccc3)c(C)o2)c1,0,-5,-89%,-10,2%,1,x,x
COC(=O)c1cc(F)c(S(=O)(=O)N2CCN(S(=O)(=O)c3ccc4c(c3)OCCO4)CC2)cc1F,1,1,x,x,x,x,x,x
COC(=O)C(NS(=O)(=O)CCl)C(C)C (centres undefined),x,x,x,1,x,0,x,x
COC(=O)CN(c1nc(C)cc(OC)n1)S(=O)(=O)c1ccccc1,-1,68*,i,-6,7%,3,-7,2%
CC(C)(C)n1ncc2c(=O)n(Cc3cc(Cl)ccc3Cl)cnc21,x,x,x,25,x,2,x,x
C/C=C/c1cc(CN2CCN(c3ccccc3)CC2)c(O)c(OC)c1,2,42*,i,32,8%,2,-3,-1%
Cc1ccc2oc(-c3ccc(C)c(NC(=O)COc4ccccc4C)c3)nc2c1,x,x,x,x,x,0,x,x
CCOC(=O)c1cc([N+](=O)[O-])sc1NC(=O)c1ccc(S(=O)(=O)N2CC3(C)CC2CC(C)(C)C3)cc1 (centres undefined),37*,-16,-32%,u,-32%,60*,-2,u
CCC[C@H]1COCCS(=O)(=O)N1Cc1cccc(F)c1,x,x,x,x,x,-1,x,x
O=Cc1ccc(CS)cc1,x,x,x,x,x,0,x,x
CN(C)C(=O)c1ccc(NS(=O)(=O)c2ccc3c(c2)OCCO3)cc1,0,66*,-52%,-3,0%,1,-1,0%
O=[N+]([O-])c1ccc(N=Cc2sc3ccccc3c2O)cc1,7,-4,i,-6,-2%,6,x,x
CCCCc1c(O)nc(SCC(=O)NCCc2ccc(OC)c(OC)c2)[nH]c1=O,0,41*,i,1,8%,1,9,1%
Cc1ccc(NC(=O)NN2CCN(C)CC2)cc1C,0,41*,i,-11,29%,0,5,-1%
Cc1cc(NC(=O)CN2C(=O)/C(=C/c3cccc(Br)c3)SC2=S)no1,1,47*,i,46,-4%,0,7,2%
Cn1nnnc1SCc1c(F)cccc1F,0,42*,i,-3,-4%,0,u,2%
Cc1cccc(CNc2ncnc3ccc(-c4ccc5c(ccn5C)c4)cc23)c1,0,3,x,x,x,x,x,x
